Structures are written as SMILES. Compounds without any hit were thinned out: in the full panel of roughly 83,000, 20% have a hit.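 Plates (96-well) were seeded with cells, treated with compound at one concentration, and incubated for 48 hours before percent growth was determined.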 A number with no mark means an inactive call. Active and inactive are the calls of the source. How the source made its calls: active means growth percent below 10; inactive means the rest.

For the test, the system named is NCI-H322M lung. Description: NCI-60 one-dose screen, 48 h (100 = growth as untreated, 0 = no growth, -100 = all killed). Particulars: 10 µM.
In the case of `COc1ccc(-n2nnc3c(sc4ccccc43)c2=O)cc1`, the growth is 37.7%.

Turning to `COc1ccc(Cn2cc3c(c2-c2cc(OC)c(OC)c(OC)c2)CCc2cnoc2-3)cc1[N+](=O)[O-]`, the growth is 26.7%.

With `Nc1ncc(-c2ccc(C(F)(F)F)cc2)c(NC2CCCCCC2)n1`, the growth is 66.7%.

As for `CC(C)(C)CC(C)(C)c1ccc(O)c(Cc2ccc(Cl)cc2Cl)c1`, the growth is -89.6% (active).

Regarding `CC(=O)Nc1ccc2c(c1)C(N1CC3CCC(CC3)C1)c1ccccc1-2` (centres undefined), the growth is 115%.

For `COc1cccc2c1C(=O)c1c(O)c3c(c(O)c1C2=O)C[C@@](O)(C(=O)COC(=O)c1cccnc1)C[C@@H]3OC1CC(N)C(O)C(C)O1` (some centres undefined), the growth was -19.5% (active).

Consider `O=C(CCl)N1c2ccccc2Sc2ccc3ccccc3c21`, for which the growth is 65.9%.

For `CCOc1nc(-c2ccccc2)cc2c(O)c(C(=O)NC(C)C)[nH]c(=O)c12`, the growth was 120%.

Take `CN1/C(=C\C(I)C(I)C2=[N+](C)c3ccccc3C2(C)C)C(C)(C)c2ccccc21` (centres undefined): the growth was 20.9%.

On to `COc1ccc(-c2csc(NC(=O)CO[N+](=O)[O-])n2)cc1`, for which the growth is 96.1%.

Regarding `CCCCc1ccc(NC(=O)N(CCCl)N=O)cc1`, the growth was 96.8%.

Take `CCCCOCCOCCOCc1cc2c(cc1Br)OCO2`: the growth was 91.8%.

`Nc1nc2c(ncn2C2OC3COP(=O)(O)OC4C(COP(=O)(O)OC2C3O)OC(n2cnc3c(N)ncnc32)C4O)c(=O)[nH]1` (centres undefined): the growth is 105%.

As for `O=[N+]([O-])c1ccc(-c2nc(-c3ccccc3)c(-c3ccccc3)n2-c2ccccc2)cc1`, the growth was 58.5%.

The values are drawn from PubChem BioAssay (NCI).
